The text below walks through data of PubChem BioAssay (NCI).

Some test systems named below: DU-145 prostate; K-562 leukemia; MALME-3M melanoma; MDA-MB-231 breast; RXF 393 renal; SF-268 CNS; SF-295 CNS; SF-539 CNS; UACC-257 melanoma; M14 melanoma.
Common to all, as to experiment: NCI-60 one-dose screen, 48 h (100 = growth as untreated, 0 = no growth, -100 = all killed)
What all share (conditions): 10 µM unless noted

This is part of a sample that, as a whole, favours compounds with a hit. Of some 83,000 tested, about 20% had one in any assay.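 Results are percent growth after 48 hours of single-concentration exposure. 100 means growth as in untreated cells, lower positive values show inhibition; negative values down to -100 show cell death.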 A number with no mark means an inactive call. The source made the active and inactive calls. The calls were made as follows: active = growth percent below 10; inactive = the rest.

Take `C[C@]12C=CC(=O)C=C1CCC1C2[C@@H](O)C[C@@]2(C)C1CC[C@]2(O)C(=O)COC(=O)CCC(=O)O` (stereo not given in full): the growth in the test on DU-145 prostate is 107%; in the test with K-562 leukemia, 104%; in the test with MALME-3M melanoma, 94.8%; with MDA-MB-231 breast, 94.7%; in the test on RXF 393 renal it was 126%; in the test on SF-268 CNS, 105%. Besides, the growth with SF-295 CNS is 116%; in the test on SF-539 CNS, 96.8%; with UACC-257 melanoma it was 99.3%; with M14 melanoma, 106%.

In the case of `CCCCCOc1ccc(C(=O)/C(Br)=C/C(=O)O)cc1`, the growth in the test with DU-145 prostate was 106%; in the test with K-562 leukemia it was 60.1%; with MALME-3M melanoma, 130%; with MDA-MB-231 breast, 109%; in the test on RXF 393 renal, 95.2%; with SF-268 CNS it was 97.5%. Besides, the growth is 112% in the test with SF-295 CNS, 100% in the test with SF-539 CNS, 106% in the test on UACC-257 melanoma and 56.8% in the test on M14 melanoma.

Consider `O=C1c2cc(Cl)ccc2S(=O)(=O)c2c(NCCCNCCO)nc3ccccc3c21`, for which the growth with DU-145 prostate is -24.7% (active); in the test with K-562 leukemia, 0.0837% (active); with MALME-3M melanoma it was -81.4% (active); in the test with MDA-MB-231 breast it was -70.7% (active); in the test with RXF 393 renal, -36.5% (active); with SF-268 CNS, 31.8%. Moreover, the growth was 40.6% with SF-295 CNS, -18% (active) in the test with SF-539 CNS, 10.3% in the test with UACC-257 melanoma and -37.9% (active) in the test with M14 melanoma.

For the compound `O=C(/C=C/c1cccs1)c1ccc(Cl)nc1`, the growth in the test on DU-145 prostate was 106%; in the test with K-562 leukemia, 97.1%; with MALME-3M melanoma, 95.7%; in the test with MDA-MB-231 breast, 116%; in the test with RXF 393 renal, 119%; with SF-268 CNS, 102%. Moreover, the growth was 101% in the test on SF-295 CNS, 101% in the test with SF-539 CNS, 100% with UACC-257 melanoma and 101% in the test with M14 melanoma.

For the compound `CCNC(=O)c1[nH]cc(-c2ccccc2)c1-c1cc(OC)c2c(c1OC)OCO2`, the growth in the test with DU-145 prostate was 112%; in the test with K-562 leukemia, 94%; in the test on MALME-3M melanoma it was 110%; in the test on MDA-MB-231 breast it was 97.2%; in the test on RXF 393 renal it was 102%; with SF-268 CNS, 97.6%. Further, the growth was 100% with SF-295 CNS, 102% in the test on SF-539 CNS, 102% with UACC-257 melanoma and 95.8% in the test on M14 melanoma.

In the case of `COc1cc2c(c(OC)c1OC)CCC(c1cccc(C(=O)Nc3cccc(Br)c3)c1)O2` (stereo not given), the growth in the test on DU-145 prostate is 85.1%; in the test with K-562 leukemia, 52.1%; in the test with MALME-3M melanoma, 102%; in the test with MDA-MB-231 breast it was 17.6%; with RXF 393 renal it was 78.6%; in the test with SF-268 CNS it was 67.1%. Besides, the growth in the test on SF-295 CNS is 64.5%; in the test with SF-539 CNS it was 99.4%; in the test on UACC-257 melanoma it was 74.1%; in the test on M14 melanoma, 73.9%.

Regarding `C[C@]12CC[C@@H]3c4ccc(O)c([N+](=O)[O-])c4CC[C@H]3[C@@H]1CCC2=O`, the growth was 117% in the test on DU-145 prostate; 96.7% in the test with K-562 leukemia; 98.5% in the test with MALME-3M melanoma; 91.4% with MDA-MB-231 breast; 97% in the test with RXF 393 renal; 66.7% in the test on SF-268 CNS. Besides, the growth with SF-295 CNS was 98.7%; in the test with SF-539 CNS, 98.2%; in the test with UACC-257 melanoma, 106%; with M14 melanoma, 102%.

Regarding `CNc1nc(S(=O)c2ccc(C#N)cc2)nc2ccccc12` (stereo not given), the growth is 40.6% in the test on DU-145 prostate; 24.9% in the test on K-562 leukemia; 54.8% in the test with MALME-3M melanoma; 54.8% with MDA-MB-231 breast; 62.9% in the test on RXF 393 renal; 87.8% in the test with SF-268 CNS. In addition, the growth in the test on SF-295 CNS was 99.5%; in the test on SF-539 CNS, 92%; in the test with UACC-257 melanoma, 85.3%; in the test on M14 melanoma, 71.5%.

Regarding `Brc1ccc(-n2cc(-c3nn[nH]n3)c(-c3cccs3)n2)cc1`, the growth with DU-145 prostate was 107%; in the test with K-562 leukemia it was 100%; with MALME-3M melanoma, 93.7%; in the test with MDA-MB-231 breast it was 88.1%; with RXF 393 renal it was 105%; in the test with SF-268 CNS, 100%. In addition, the growth with SF-295 CNS was 95.3%; with SF-539 CNS, 96%; with UACC-257 melanoma, 96.1%; in the test on M14 melanoma it was 95.9%.

Consider `COc1ccc(/C(C)=C(/c2ccc(OCCCN(C)C)cc2)c2ccc(OC(=O)Cc3ccccc3)cc2)cc1`, for which the growth is 94.2% in the test on DU-145 prostate; 11.9% in the test with K-562 leukemia; 95% with MALME-3M melanoma; 59.7% in the test on MDA-MB-231 breast; 67.8% in the test with RXF 393 renal; 76% in the test on SF-268 CNS. For the same compound, the growth with SF-295 CNS is 51.3%; in the test with SF-539 CNS it was 76.1%; in the test with UACC-257 melanoma, 82.1%; with M14 melanoma, -19.6% (active).

In the case of `CN(C)CCCC1(c2ccc(F)cc2)OCc2cc(-c3cncc4ccccc34)ccc21` (stereo not given), the growth was 48.5% in the test with DU-145 prostate; 1.06% (active) in the test on K-562 leukemia; -85% (active) in the test on MALME-3M melanoma; 38.3% in the test with MDA-MB-231 breast; 20.1% in the test with RXF 393 renal; 49.5% in the test on SF-268 CNS. The growth with SF-295 CNS is 17.8%; in the test on SF-539 CNS, 54.9%; in the test with UACC-257 melanoma it was -64.5% (active); with M14 melanoma, -56% (active).
